Source: PubChem BioAssay
eIF4H FP inh: human eIF4H binding inhibitors, primary screen, translation initiation inhibitor project, biochemical, uHTS, fluorescence polarization. inhibition, % at 35 µM. hit rate 0.94% among 290,000. eIF4H fluorescence polarization binding assay. Eukaryotic translation initiation factor 4H (Homo sapiens), Q15056;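 further: calls also rest on retests at 20 µM and on dose response follow-up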
eIF4E-4G inh: eIF4E–eIF4G protein interaction inhibitors, primary screen, biochemical, uHTS, TR-FRET, eIF4GI fragment; Eukaryotic translation initiation factor 4E (Mus musculus) + Eukaryotic translation …; TR-FRET eIF4E-eIF4GI(517-606) binding, 2 h; inhibition, % at 21.7 µM; hit rate 0.37% among 220,000;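 active means inhibition above about 30%, limit read from the data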
PABP1 MLLE inh: inhibitors of PABP1 MLLE–PAM2 peptide binding, primary screen, biochemical, fluorescence polarization, FITC-PAM2, GST-MLLE; inhibition, % at 20 µM; hit rate 0.36% among 360,000; AID 588489, 2011; in the data active means inhibition above about 35%, passing the limit was not always enough
PABP FP inh: PABP poly(A) RNA binding inhibitors, primary screen, biochemical, fluorescence polarization, uHTS. Polyadenylate-binding protein 1 (Homo sapiens), P11940. calls only at 35 µM. hit rate 1% among 290,000. AID 2014, 2009;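 further: calls also rest on retests at 20 µM and on dose response follow-up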
EBV gp42 block: Epstein-Barr virus gp42 inhibitors, primary screen, biochemical, uHTS, fluorescence polarization; Glycoprotein 42 (Epstein-Barr virus (strain AG876)), Q1HVG2; Fluorescence polarization binding assay, mP read-out; inhibition, % (tested at 21.74 µM); hit rate 0.42% among 220,000; AID 1085, 2008; in the data active means inhibition above about 50%
Numbers stand for hits; - = inactive; ? = inconclusive; . = not tested or not shown; + = active, no number; [ ] = remark or other dose. Hits are enriched below; roughly 1.7% of the tested compounds scored in any of these assays. Unless noted, how the calls were made is not given here.

SMILES	eIF4H FP inh	eIF4E-4G inh	PABP1 MLLE inh	PABP FP inh	EBV gp42 block
COC(=O)CCNC(=O)c1nn(Cc2ccccc2)c(=O)c2ccccc12	-	.	-	-	.
COc1ccc(/C=C2\SC(=S)N(CCCC(=O)Nc3ccc(O)cc3)C2=O)cc1	-	-	-	-	-
CN1/C(=C\C(=O)Nc2ccc(F)cc2)C(C)(C)c2ccccc21	-	-	-	-	-
CCN(CC)C(=O)CSC(Nc1ccc(F)cc1)=C(C#N)C#N	-	-	-	-	-
O=C(O)/C=C/c1cn(-c2ccccc2)nc1-c1ccc(-c2ccc([N+](=O)[O-])cc2)o1	-	-	-	-	66
C[C@H](CO)N1C[C@H](C)[C@@H](CN(C)C(=O)Nc2ccc(C(F)(F)F)cc2)Oc2ccc(NC(=O)Nc3ccc4c(c3)OCO4)cc2C1=O	.	.	-	.	.
C=CCn1c(C)cc(C(=O)CSc2nnc(Cc3ccccc3)o2)c1C	-	-	-	-	-
CCCSCC(=O)Nc1ncc2c(n1)-c1ccccc1CC2	57.6	-	-	+	59.9
COc1ccc([C@@H]2C[C@H]3[C@@H](CN2S(=O)(=O)c2ccccc2)C(=O)C[C@@H](c2cccc(Cl)c2)N3S(=O)(=O)c2ccc(C)cc2)cc1	.	.	-	.	.
O=C(/C=C/c1ccco1)Nc1cc(Cl)ccc1C(=O)O	89	-	-	+	-
CC(NC(=O)c1ccccc1)C(=O)N/N=C/c1ccco1 (configuration not stated)	-	.	-	-	.
COc1ccc(N=C2NN=C(c3c(C)[nH]c4ccccc34)CS2)cc1	-	-	-	-	-
O=C(OCCN1C(=O)c2cccc3c(N4CCOCC4)ccc(c23)C1=O)c1cc(Cl)cc(Cl)c1	?	33[fluorescence artefact?]	.	-	132
O=C1C2CC=C(Cl)CC2C(=O)N1CCCCCCN1C(=O)C2CC=C(Cl)CC2C1=O (configuration not stated)	99	-	-	+	63
CC(C)c1ccc(C(=O)NCc2ccc(Cl)cc2)cc1	-	31[fluorescence artefact?]	-	-	-
COc1ccc(C(=O)/C=C/Nc2ccc(S(N)(=O)=O)cc2)cc1OC	-	-	-	-	-
CCC(C)c1ccccc1NC(=O)c1cccc(-n2cnnn2)c1 (configuration not stated)	.	.	-	.	.
O=C(CC(=O)c1ccccc1)c1ccccc1	.	.	-	.	.
Cc1cc(C(=O)NC(=S)Nc2cccc(NC(=O)C(C)C)c2)ccc1[N+](=O)[O-]	-	-	38	-	-
N#Cc1c(N)n(-c2ccc(N)cc2)c2nc3ccccc3nc12	-	-	-	-	-
COC(=O)CCCC1=CC2=C(c3ccccc3)C(=O)C(C)(OC(=O)C3CCCC3)C(=O)C2=CN1CCCCO (configuration not stated)	-	-	-	-	-
CC/C(=N\NC(N)=O)c1ccc(OC(F)F)cc1	-	-	-	-	-
Cc1cccc(CN2C(=O)N/C(=C/c3ccc(C)s3)C2=O)c1	68.8	-	-	+	-
O=C(COc1ccccc1Cl)c1ccc[nH]1	?	33	-	-	57
O=C(OCc1cn([C@H]2CN(C(=O)c3cccs3)[C@@H](c3ccccc3)C[C@@H]2O)nn1)c1ccccc1	.	.	-	.	.
SMILES	eIF4H FP inh	eIF4E-4G inh	PABP1 MLLE inh	PABP FP inh	EBV gp42 block
CCc1cccc(CC)c1NC(=O)C1CCN(C(=O)c2ccco2)CC1	-	.	-	-	.
CCn1nc(C(=O)Nc2ccc(S(=O)(=O)Nc3ncccn3)cc2)c2ccccc2c1=O	-	-	-	-	-
COc1cc(C#N)ccc1OCC(=O)NCc1cccs1	1.9	-	-	-	-
FC(F)(F)c1ccc2c(c1)NCC1CCCN21 (configuration not stated)	53.4	-	-	+	-
COC(=O)c1ccc(NS(=O)(=O)c2ccc3[nH]c(=O)oc3c2)cc1	66	.	-	-	.
CCOc1ccc(-n2c(SC(C)C)nc3c(c2=O)SCC3)cc1	-	-	-	+	-
O=C(O)CN1C(=O)/C(=C/c2ccc(SCc3ccccc3)o2)SC1=S	60	-	-	+	-
CCC(CO)Oc1cc(NC(=O)Cc2ccccc2)c2ncn(C(C)C)c2c1 (configuration not stated)	.	.	-	.	.
Cc1csc(SCC(=O)c2cc(C)n(Cc3cccs3)c2C)n1	-	-	-	-	-
Cc1nn(C)c(C)c1N1C(=O)c2cccc3c(N)ccc(c23)C1=O	-	-	-	+	168.9
CC(=O)N(C)c1ccc(NC(=S)Nc2ccccc2)cc1	-	-	-	-	-
CCCNc1c(F)c(F)c2c(C)c3ccccc3nc2c1F	100.8	-	-	+	133.9
CC(=O)Nc1ccc(NC(=O)CCC(=O)OCC(=O)c2ccc(C)c([N+](=O)[O-])c2)cc1	-	-	-	-	-
COc1ccc(S(=O)(=O)c2c(N)n(Cc3ccco3)c3nc4ccccc4nc23)cc1	?	-	-	?	50
O=C(NNC(=O)c1ccccc1Br)c1ccc2nc[nH]c2c1	83.7	.	-	+	.
Cc1ccc(C(OCC(C)(C)C[N+](C)(C)C)c2ccccc2)cc1 (configuration not stated)	-	-	-	-	-
COC(=O)CCCC1=CC2=C(c3ccccc3)C(=O)C(C)(OC(=O)C3CCCC3)C(=O)C2=CN1Cc1ccco1 (configuration not stated)	-	-	-	+	-
CC(C)C(=O)Nc1ccc(NC(=S)NC(=O)c2ccc([N+](=O)[O-])cc2)cc1	-	-	42	-	-
O=C(CSc1ccsc1[N+](=O)[O-])N1CCN(c2ccc(Cl)cc2)CC1	77.0	-	-	+	-
CCn1c(SCC(=O)NC2CCCCC2)nnc1C(C)NC(=O)c1ccccc1F (configuration not stated)	-	.	-	-	.
O=C(N/N=C/c1cc(Cl)cc([N+](=O)[O-])c1O)NC12CC3CC(CC(C3)C1)C2	-	-	-	-	52.2
CN1CCN(C(c2ccccn2)c2cc(Cl)c3cccnc3c2O)CC1 (configuration not stated)	-	-	43.2	-	-
NC1=Nc2cccc3cccc1c23	-	-	-	+	-
CC1=NOC(=O)/C1=C\c1ccc(-c2cc(Cl)ccc2Cl)o1	-	-	-	-	95
O=C(N=C1SC2CS(=O)(=O)CC2N1c1cccc(Cl)c1Cl)C1CCCO1 (configuration not stated)	-	.	-	-	.
Cc1ccc(/C=C2\SC(=S)N(CC3CCCO3)C2=O)o1 (configuration not stated)	-	-	-	-	-
CCC(=O)N1CCN=C1SCc1cccc(C(F)(F)F)c1	-	.	-	-	.
